# Source: PubChem BioAssay (Tox21)
# Values without a mark were called inactive. Inconclusive results are not listed. Entries that show only a call come without a potency. Active and inactive are the calls of the source. Unless noted, calls follow the shape of the full dose curve.
# Key:
# [1] = qHTS assay to identify small molecule antagonists of the sonic hedgehog signaling (Shh) pathway (AID 1259369); also: nearly all actives have a fitted effect of over 45% in size; also: potency is read from the fitted curve at half-maximal effect
# Method in brief: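 3T3Gli1-Luc, conditioned-medium-stimulated, 24hr cpd, 37C/5% CO2; Gli1-driven firefly Luc luminescence after 30min RT with luciferase reagent. Cells plated 4hr before cpd.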
# [2] = biological target: Estrogen receptor beta (Homo sapiens) (UniProt Q92731); experiment: qHTS assay to identify small molecule agonists of the estrogen receptor beta (ER-beta) signaling pathway (AID 1259377; active = well fitted activation curve with a large enough effect in the signal ratio in the repeat runs, not every such curve was filed as active; the % refers to the signal ratio)
# Method in brief: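 ER-beta-UAS-bla HEK293T (GripTite) cells carrying a UAS-driven beta-lactamase reporter, in medium with 2% charcoal-stripped FBS, were exposed to compounds for 16 hr at 37C; LiveBLAzer B/G FRET substrate was then added and fluorescence read after 2 hours at room temperature.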
# [3] = biological target: Estrogen receptor beta (Homo sapiens) (UniProt Q92731); experiment: qHTS assay to identify small molecule antagonists of the estrogen receptor beta (ER-beta) signaling pathway (AID 1259378; active = well fitted inhibition curve with a large enough effect in the signal ratio in the repeat runs, not every such curve was filed as active; the % refers to the signal ratio)
# Method in brief: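 ER-beta-UAS-bla HEK293T (GripTite) cells in 2% charcoal-stripped FBS medium were preincubated 6 hr at 37C, dosed with compound, then stimulated with 1 nM E2 (final) for 16 hr; beta-lactamase reporter read by B/G FRET fluorescence after 2 hr substrate loading.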
# [4] = qHTS assay to identify small molecule agonists of the androgen receptor (AR) signaling pathway in the presence of an antagonist - cell viability counter screen (AID 1259379; active = well fitted curve in the direction sought with a large enough effect in the repeat runs; an effect the other way counts as inactive or inconclusive;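 also: MDA-kb2 human breast cancer cells carrying an MMTV luciferase reporter; series mostly up to about 92 µM; nearly all actives have a fitted effect of over 25% in size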)
# Method in brief: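 Cells: MDA-kb2 (MMTV-luc, AR and GR elements), 3,000/well, 5 hr settle. Added: nilutamide 3.0uM final, then compounds (15 conc.). Incubation: 16 hr, 37C, no CO2. Read-out: CellTiter-Fluor, 1 hr, fluorescence.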
# [5] = qHTS assay to identify small molecule antagonists of the estrogen receptor beta (ER-beta) signaling pathway - cell viability counter screen (AID 1259382; active = well fitted curve in the direction sought with a large enough effect in the repeat runs; an effect the other way counts as inactive or inconclusive; also: series mostly up to about 92 µM; nearly all actives have a fitted effect of over 55% in size)
# Method in brief: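 Cells: ER-beta-UAS-bla HEK293T, 2,000/well, 2% CS-FBS, 6 hr settle. Cpd + E2 (1nM final), 16 hr, 37C/5% CO2. Bla FRET substrate 2 hr RT, then CellTiter-Glo 30 min RT, luminescence.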
# [6] = qHTS assay to identify small molecule agonists or antagonists of the thyroid stimulating hormone receptor (TSHR) signaling pathway - wild type cell line counter screen (AID 1259384)
# Method in brief: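 Wild-type HEK293 cells were plated 18 h at 37 C/5% CO2, pin-dosed with compound plus Ro20-1724 medium, held 30 min at room temperature, then given cAMP-d2 and anti-cAMP-cryptate; fluorescence was read after 1 h. Fifteen concentrations, triplicate.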
# [7] = biological target: Thyrotropin receptor (Homo sapiens) (UniProt P16473); experiment: qHTS assay to identify small molecule antagonists of the thyroid stimulating hormone receptor (TSHR) signaling pathway (AID 1259385); also: nearly all actives have a fitted effect of over 20% in size
# Method in brief: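 TSHR-HEK293 cells were plated and held 18 h at 37C/5% CO2, then given compound plus Ro20-1724 and stimulated with TSH at 1.5 ng/mL final. After 30 min at room temperature, cAMP was detected with cAMP-d2/anti-cAMP-cryptate (1 h) by fluorescence.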
# [8] = qHTS assay to identify small molecule agonists of the estrogen receptor beta (ER-beta) signaling pathway - cell viability counter screen (AID 1259380; active = well fitted curve in the direction sought with a large enough effect in the repeat runs; an effect the other way counts as inactive or inconclusive; also: nearly all actives have a fitted effect of over 30% in size)
# Method in brief: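 HEK293T ER-beta-UAS-bla; 2% CS-FBS; 6 hr pre-plate, 16 hr cpd at 37C/5% CO2; LiveBLAzer read first, then CellTiter-Glo 30 min RT, luminescence.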
# [9] = biological target: Estrogen receptor (Homo sapiens) (UniProt P03372); experiment: qHTS assay to identify small molecule agonists of the estrogen receptor alpha (ER-alpha) signaling pathway in the presence of an antagonist (AID 1259383); also: nearly all actives have a fitted effect of over 15% in size; also: potency is read from the fitted curve at half-maximal effect; as to activation: top concentration of the series differs between compounds
# Method in brief: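 VM7Luc4E2, endog. ER-alpha + 4×ERE-luc; charcoal-stripped FBS, phenol red-free, 5 d; 24hr plating; +10.0nM ICI-182,780 (final); cpds 15 conc, 22hr, 37C/5% CO2; ONE-Glo luminescence.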
# [10] = biological target: Androgen receptor (Homo sapiens) (UniProt P10275); experiment: qHTS assay to identify small molecule agonists of the androgen receptor (AR) signaling pathway in the presence of an antagonist (AID 1259381); also: nearly all actives have a fitted effect of over 15% in size
# Method in brief: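 MDA-kb2 cells, 3,000/well, rested 5hr at 37C/0% CO2 → nilutamide 3.0uM final or buffer → compounds, 15 conc. → 16hr at 37C → ONE-Glo, 30min RT → luminescence.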
# Thyrotropin receptor (Homo sapiens), sequence (P16473 whole entry, looked up): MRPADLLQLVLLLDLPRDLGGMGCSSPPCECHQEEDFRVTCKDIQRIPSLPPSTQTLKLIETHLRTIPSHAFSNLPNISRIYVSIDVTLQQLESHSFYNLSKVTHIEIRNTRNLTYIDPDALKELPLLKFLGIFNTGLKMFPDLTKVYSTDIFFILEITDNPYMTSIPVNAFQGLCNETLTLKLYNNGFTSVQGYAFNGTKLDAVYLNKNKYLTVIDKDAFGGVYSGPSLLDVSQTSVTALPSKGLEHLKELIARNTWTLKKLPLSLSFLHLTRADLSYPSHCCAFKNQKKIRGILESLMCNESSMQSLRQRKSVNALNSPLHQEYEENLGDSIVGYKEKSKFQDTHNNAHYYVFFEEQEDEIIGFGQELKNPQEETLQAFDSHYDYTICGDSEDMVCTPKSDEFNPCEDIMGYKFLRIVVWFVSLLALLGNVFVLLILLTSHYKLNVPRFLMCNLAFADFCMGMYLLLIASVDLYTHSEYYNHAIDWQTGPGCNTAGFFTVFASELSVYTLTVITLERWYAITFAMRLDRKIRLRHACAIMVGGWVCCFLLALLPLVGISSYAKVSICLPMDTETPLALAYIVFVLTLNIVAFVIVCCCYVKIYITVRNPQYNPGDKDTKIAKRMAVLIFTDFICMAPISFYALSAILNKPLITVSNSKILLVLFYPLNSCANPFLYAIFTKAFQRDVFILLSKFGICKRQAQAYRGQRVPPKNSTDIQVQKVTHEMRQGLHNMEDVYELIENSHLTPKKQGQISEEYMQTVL
# Androgen receptor (Homo sapiens), sequence (P10275 whole entry, looked up): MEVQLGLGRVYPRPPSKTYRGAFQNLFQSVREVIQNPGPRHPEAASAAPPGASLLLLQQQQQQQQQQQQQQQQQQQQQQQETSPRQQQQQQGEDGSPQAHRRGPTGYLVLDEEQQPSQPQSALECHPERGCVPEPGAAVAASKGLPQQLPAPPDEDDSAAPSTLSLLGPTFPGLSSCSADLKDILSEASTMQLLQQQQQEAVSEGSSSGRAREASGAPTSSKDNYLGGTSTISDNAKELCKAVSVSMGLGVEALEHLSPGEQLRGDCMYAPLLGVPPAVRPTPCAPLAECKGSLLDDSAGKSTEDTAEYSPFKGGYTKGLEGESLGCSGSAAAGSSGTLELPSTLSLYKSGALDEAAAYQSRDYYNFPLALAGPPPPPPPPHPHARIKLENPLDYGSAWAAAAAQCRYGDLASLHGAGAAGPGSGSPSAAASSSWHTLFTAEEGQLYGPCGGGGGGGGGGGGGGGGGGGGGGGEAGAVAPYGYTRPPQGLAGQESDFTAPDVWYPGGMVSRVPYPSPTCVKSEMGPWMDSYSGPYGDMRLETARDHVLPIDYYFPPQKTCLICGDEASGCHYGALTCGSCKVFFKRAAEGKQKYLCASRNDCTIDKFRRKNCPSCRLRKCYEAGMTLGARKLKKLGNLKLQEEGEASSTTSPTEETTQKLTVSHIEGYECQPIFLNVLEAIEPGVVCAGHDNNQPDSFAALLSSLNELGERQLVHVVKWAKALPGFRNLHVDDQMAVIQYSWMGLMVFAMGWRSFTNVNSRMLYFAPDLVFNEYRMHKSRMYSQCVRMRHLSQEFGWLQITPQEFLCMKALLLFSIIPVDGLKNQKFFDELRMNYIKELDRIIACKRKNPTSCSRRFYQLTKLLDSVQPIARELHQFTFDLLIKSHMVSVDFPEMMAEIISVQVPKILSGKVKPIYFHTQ
# Estrogen receptor (Homo sapiens), sequence (P03372 whole entry, looked up): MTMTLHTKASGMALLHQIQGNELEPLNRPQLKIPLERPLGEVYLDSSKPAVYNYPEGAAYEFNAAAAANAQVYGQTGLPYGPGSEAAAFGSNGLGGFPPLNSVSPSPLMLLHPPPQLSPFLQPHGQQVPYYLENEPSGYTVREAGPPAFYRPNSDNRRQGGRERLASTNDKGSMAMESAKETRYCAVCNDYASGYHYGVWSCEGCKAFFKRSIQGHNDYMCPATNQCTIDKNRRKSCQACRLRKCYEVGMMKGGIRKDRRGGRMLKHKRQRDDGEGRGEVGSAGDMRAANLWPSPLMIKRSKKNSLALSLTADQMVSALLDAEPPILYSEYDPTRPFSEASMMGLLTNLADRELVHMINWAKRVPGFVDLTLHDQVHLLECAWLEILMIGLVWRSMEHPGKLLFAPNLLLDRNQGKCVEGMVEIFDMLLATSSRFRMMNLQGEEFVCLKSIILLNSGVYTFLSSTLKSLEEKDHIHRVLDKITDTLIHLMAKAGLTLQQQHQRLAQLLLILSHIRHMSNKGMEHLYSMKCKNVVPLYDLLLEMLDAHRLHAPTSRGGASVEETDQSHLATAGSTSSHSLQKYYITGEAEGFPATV
# Estrogen receptor beta (Homo sapiens), sequence (Q92731 whole entry, looked up): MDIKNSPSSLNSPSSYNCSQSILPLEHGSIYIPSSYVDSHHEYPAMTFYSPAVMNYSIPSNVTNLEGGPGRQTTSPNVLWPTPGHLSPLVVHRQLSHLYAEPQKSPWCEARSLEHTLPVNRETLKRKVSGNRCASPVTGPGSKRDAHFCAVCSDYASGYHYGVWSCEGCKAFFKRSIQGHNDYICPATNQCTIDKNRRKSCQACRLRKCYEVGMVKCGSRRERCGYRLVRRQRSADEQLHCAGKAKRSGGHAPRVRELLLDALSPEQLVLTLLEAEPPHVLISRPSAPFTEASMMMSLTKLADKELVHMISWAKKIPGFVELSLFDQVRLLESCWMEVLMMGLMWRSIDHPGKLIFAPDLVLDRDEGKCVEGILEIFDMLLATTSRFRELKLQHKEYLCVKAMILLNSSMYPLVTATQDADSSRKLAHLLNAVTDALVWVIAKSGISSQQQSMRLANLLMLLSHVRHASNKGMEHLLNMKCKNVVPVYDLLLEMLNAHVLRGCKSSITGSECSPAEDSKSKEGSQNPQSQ
structure (smiles),measurement,setting,value
[P]#[In],Potency,[1],inactive
same,Potency,[2],inactive
same,outcome,[3],inactive
same,Potency,[4],inactive
same,Potency,[5],inactive
same,outcome,[6],inactive
same,outcome,[7],inactive
ClC(Cl)(Cl)Cl,Potency,[1],inactive
same,Potency,[2],inactive
same,Potency,[4],inactive
same,Potency,[8],inactive
same,Potency,[5],inactive
same,Potency,[9],inactive
same,outcome,[6],inactive
same,outcome,[7],inactive
C/C=C/CC#N,Potency,[1],inactive
same,Potency,[2],inactive
same,Potency,[4],inactive
same,Potency,[8],inactive
same,Potency,[5],inactive
same,Potency,[9],inactive
same,outcome,[6],inactive
same,outcome,[7],inactive
COc1ccc(CN2CCNCC2)c(OC)c1OC,Potency,[1],inactive
same,Potency,[2],inactive
same,outcome,[3],inactive
same,Potency,[4],inactive
same,Potency,[5],inactive
same,Potency,[9],inactive
Cc1ccc2c(c1)C1CN(C)CCC1N2 (centres undefined),"activity change, negative = inhibition",[1],7.51% [at 19 µM]
same,activation,[2],-2.72% [at 19 µM]
same,"activity, negative = inhibition",[3],2.34% [at 19 µM]
same,"activity change, negative = cytotoxicity",[4],0.715% [at 19 µM]
same,"activity change, negative = cytotoxicity",[5],0.836% [at 19 µM]
same,activation,[9],0.841% [at 19 µM]
same,cAMP activity change,[6],-0.0429% [at 18.9 µM]
same,"activity change, negative = inhibition",[7],8.62% [at 19 µM]
CCOP(=S)(OCC)Oc1ccc(Cl)cc1Cl,Potency,[1],inactive
same,Potency,[2],inactive
same,outcome,[3],inactive
same,Potency,[4],inactive
same,outcome,[6],inactive
same,outcome,[7],inactive
C=C(Cl)CCl,Potency,[1],inactive
same,Potency,[2],inactive
same,Potency,[4],inactive
same,Potency,[8],inactive
same,Potency,[5],inactive
same,outcome,[6],inactive
same,outcome,[7],inactive
CCCN1CCC[C@@H]2Cc3[nH]ncc3C[C@H]21,Potency,[1],inactive
same,Potency,[2],inactive
same,outcome,[3],inactive
same,Potency,[4],inactive
same,Potency,[5],inactive
same,Potency,[9],inactive
same,outcome,[6],inactive
same,outcome,[7],inactive
N#CN,Potency,[1],inactive
same,Potency,[2],inactive
same,Potency,[4],inactive
same,Potency,[8],inactive
same,Potency,[5],inactive
CCNP(=S)(OC)O/C(C)=C/C(=O)OC(C)C (centres undefined),Potency,[1],inactive
same,Potency,[2],inactive
same,Potency,[4],inactive
same,Potency,[8],inactive
Clc1cc2c(cc1Cl)Oc1cc(Cl)c(Cl)cc1O2,"activity change, negative = inhibition",[1],-6.77% [at 0.349 µM]
same,activation,[2],-4.72% [at 0.348 µM]
same,"activity change, negative = cytotoxicity",[4],1.17% [at 0.35 µM]
same,"activity change, negative = cytotoxicity",[8],2.45% [at 0.349 µM]
same,activation,[10],3.07% [at 0.349 µM]
same,activation,[9],-1.56% [at 0.349 µM]
same,cAMP activity change,[6],1.16% [at 0.349 µM]
same,"activity change, negative = inhibition",[7],-3.4% [at 0.349 µM]
CCCC(C)(COC(N)=O)COC(N)=O,Potency,[1],25.8 µM (active)
same,Potency,[2],inactive
same,outcome,[3],inactive
same,Potency,[4],inactive
same,Potency,[5],inactive
same,outcome,[6],inactive
same,outcome,[7],inactive
C[C@H](N)C(=O)c1ccccc1,Potency,[1],inactive
same,Potency,[2],inactive
same,Potency,[4],inactive
same,Potency,[8],inactive
same,Potency,[10],inactive
same,Potency,[9],inactive
same,outcome,[6],inactive
same,outcome,[7],inactive
O=C(O)c1c(Cl)ccc2cc(Cl)cnc12,Potency,[1],inactive
same,Potency,[2],inactive
same,outcome,[3],inactive
same,Potency,[4],inactive
same,Potency,[9],inactive
same,outcome,[6],inactive
same,outcome,[7],inactive
CCC(=O)c1ccc(Cl)cc1,Potency,[1],inactive
same,outcome,[3],inactive
same,Potency,[4],inactive
same,Potency,[8],inactive
same,Potency,[5],inactive
same,outcome,[6],inactive
same,outcome,[7],inactive
C=C1CC[C@@]2(O)[C@H]3Cc4ccc(O)c5c4[C@@]2(CCN3CC2CC2)[C@H]1O5,Potency,[1],inactive
same,Potency,[2],inactive
same,Potency,[4],inactive
same,Potency,[5],inactive
same,outcome,[6],inactive
same,outcome,[7],inactive
CC(C)[N+](C)(CCC(C(N)=O)(c1ccccc1)c1ccccc1)C(C)C,Potency,[1],inactive
same,outcome,[3],inactive
same,Potency,[4],inactive
same,Potency,[8],inactive
same,Potency,[5],inactive
same,Potency,[9],inactive
same,outcome,[6],inactive
same,outcome,[7],inactive
CC[C@H](N)c1ccccc1,Potency,[1],inactive
same,outcome,[3],inactive
same,Potency,[4],inactive
same,Potency,[8],inactive
same,Potency,[5],inactive
same,Potency,[9],inactive
same,outcome,[6],inactive
same,outcome,[7],inactive
CC1NCCOC1c1ccccc1 (centres undefined),Potency,[1],inactive
same,outcome,[3],inactive
same,Potency,[4],inactive
same,Potency,[8],inactive
same,Potency,[5],inactive
same,Potency,[9],inactive
same,outcome,[6],inactive
same,outcome,[7],inactive
Cc1cc(OC(=O)N(C)C)nn1C(=O)N(C)C,Potency,[1],inactive
same,outcome,[3],inactive
same,Potency,[4],inactive
same,Potency,[5],inactive
same,Potency,[9],inactive
same,outcome,[6],inactive
same,outcome,[7],inactive
CCOC(=O)Nc1cccc(OC(=O)Nc2ccccc2)c1,Potency,[1],inactive
same,outcome,[3],inactive
same,Potency,[4],inactive
same,Potency,[8],inactive
same,Potency,[5],inactive
same,Potency,[9],12.2 µM (active)
same,outcome,[6],inactive
same,outcome,[7],inactive
COc1ccc(C=O)cc1O,Potency,[1],inactive
same,outcome,[3],inactive
same,Potency,[4],inactive
same,Potency,[8],inactive
same,Potency,[10],inactive
same,Potency,[5],inactive
same,Potency,[9],inactive
same,outcome,[6],inactive
same,outcome,[7],inactive
CCCCCCC1CCOC1=O (centres undefined),Potency,[1],inactive
same,outcome,[3],inactive
same,Potency,[4],inactive
same,Potency,[8],inactive
same,Potency,[5],inactive
same,outcome,[6],inactive
same,outcome,[7],inactive
O=C(NC(O)C(Cl)(Cl)Cl)NC(O)C(Cl)(Cl)Cl (centres undefined),Potency,[1],inactive
same,Potency,[2],inactive
same,Potency,[4],inactive
same,Potency,[5],inactive
same,Potency,[9],inactive
CC(C)N(Cc1ccccc1)C(=O)C(C)(C)C,Potency,[1],inactive
same,outcome,[3],inactive
same,Potency,[4],inactive
same,Potency,[8],inactive
same,Potency,[10],inactive
same,Potency,[5],inactive
same,outcome,[6],inactive
same,outcome,[7],inactive
CC(C)(O)C(Cl)(Cl)Cl,Potency,[1],inactive
same,Potency,[2],inactive
same,Potency,[4],inactive
same,Potency,[8],inactive
same,Potency,[9],inactive
same,outcome,[6],inactive
same,outcome,[7],inactive
CN(C)CCN(C)C,Potency,[1],inactive
same,outcome,[3],inactive
same,Potency,[4],inactive
same,Potency,[8],inactive
same,Potency,[5],inactive
same,outcome,[6],inactive
same,outcome,[7],inactive
CN(C)C(=O)Oc1cc(OC(=O)N(C)C)cc(C(O)CNC(C)(C)C)c1 (centres undefined),Potency,[1],inactive
same,outcome,[3],inactive
same,Potency,[4],inactive
same,Potency,[10],inactive
same,Potency,[5],inactive
same,Potency,[9],inactive
same,outcome,[6],inactive
same,outcome,[7],inactive
O=C(Cl)C(Cl)(Cl)Cl,Potency,[1],inactive
same,Potency,[2],inactive
same,Potency,[4],inactive
same,Potency,[5],inactive
same,Potency,[9],inactive
same,outcome,[6],inactive
same,outcome,[7],inactive
O=C(Cl)/C=C/C(=O)Cl,Potency,[1],inactive
same,Potency,[2],inactive
same,Potency,[4],inactive
same,Potency,[10],inactive
same,Potency,[5],inactive
O=CCCl,Potency,[1],inactive
same,outcome,[3],inactive
same,Potency,[4],inactive
same,Potency,[5],inactive
same,Potency,[9],inactive
same,outcome,[6],inactive
same,outcome,[7],inactive
